# Laboratory results from PubChem BioAssay (EPA / NIEHS).
# Values joined by “and” are separate entries in the source; they are usually repeats but may differ in a detail not shown here. Equal entries are not always repeated. Where a structure was tested more than once in an assay, its records may differ in their call. Active and inactive are the calls of the source. How the source made its calls: active means hit-call score of the fitted dose curve at least 0.9, where 1 is the maximum; inactive means score below 0.9.
# Assays:
# [1] = molecular target: CCAAT/enhancer-binding protein beta (Homo sapiens) (UniProt P17676); assay: ATG_C_EBP_CIS: Attagene CIS-FACTORIAL HepG2 Assay for human CCAAT/Enhancer Binding Protein (C/EBP) beta (AID 2282927); conditions: HepG2 Attagene cis-factorial transcription factor reporter; actives raise or lower the signal
# Procedure, shortened: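 HepG2, transient MRTU transfection, 24 h treatment. RT-PCR plus CE fluorescence; DMSO negative control, bidirectional fit.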
# [2] = ATG_CMV_CIS: Attagene CIS-FACTORIAL HepG2 Assay for human CMV (Internal Marker) (AID 2282928); conditions: HepG2 CMV promoter reporter, transcription factor profiling; actives raise or lower the signal;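 further: endpoint acts as a background internal control marker rather than a target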
# Procedure, shortened: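 HepG2 cells transiently transfected with multiple cis-regulated reporter units; 24 h compound exposure. Reporter mRNA quantified by RT-PCR, 6-FAM primer-extension labeling, HpaI digestion and capillary electrophoresis; bidirectional fitting against DMSO baseline.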
# [3] = ATG_DR4_LXR_CIS: Attagene CIS-FACTORIAL HepG2 Assay for human Liver X Receptor (LXR), DR4 submotif (AID 2282929); conditions: HepG2 Attagene DR4 cis-reporter, mRNA transcription; AC50: actives raise or lower the signal unless noted; outcome: actives raise or lower the signal unless noted
# Procedure, shortened: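 Endogenous factor activity at a DR4 cis-element is read as reporter mRNA in transiently transfected HepG2 cells. Exposure lasts 24 h; transcripts are amplified, fluorescently labelled and sized by capillary electrophoresis, with DMSO as baseline.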
# [4] = molecular target: Aryl hydrocarbon receptor (Homo sapiens) (UniProt P35869); assay: ATG_Ahr_CIS: Attagene CIS-FACTORIAL HepG2 Assay for human Aryl Hydrocarbon Receptor (Ahr) (AID 2282930); conditions: HepG2 AhR cis-factorial reporter transcription; actives raise or lower the signal
# Procedure, shortened: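 Endogenous factor activity is tracked through cis-promoter reporter units transfected into HepG2 cells. Transcript levels at 24 h are read by fluorescent RT-PCR and capillary electrophoresis, with activity in either direction scored relative to DMSO.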
# [5] = ATG_AP_1_CIS: Attagene CIS-FACTORIAL HepG2 Assay for human Activator Protein 1 (AP-1) (AID 2282931); conditions: HepG2 Attagene cis-factorial AP-1 reporter mRNA; actives raise or lower the signal
# Procedure, shortened: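 Fluorescence of labelled PCR fragments separated by capillary electrophoresis gives reporter mRNA levels. HepG2 with transfected cis-regulated reporter units, 24 h exposure; DMSO serves as baseline for bidirectional curve fits.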
# [6] = ATG_AP_2_CIS: Attagene CIS-FACTORIAL HepG2 Assay for human Activator Protein 2 (AP-2) (AID 2282932); conditions: HepG2 AP-2 cis-reporter, Attagene transcription factor profiling; AC50: actives raise or lower the signal unless noted; outcome: actives raise or lower the signal unless noted
# Procedure, shortened: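 Multiplexed mRNA reporter assay in HepG2: cis-regulated units report endogenous factor activity after 24 h treatment. Fluorescence from capillary electrophoresis of RT-PCR products gives the signal, with DMSO as baseline.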
# [7] = ATG_BRE_CIS: Attagene CIS-FACTORIAL HepG2 Assay for human Bone Morphogenetic Protein (BMP) Response Element (BRE) (AID 2282933); conditions: HepG2 BMP response element reporter, Attagene transcription factor profiling; actives raise or lower the signal
# Procedure, shortened: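 After a 24 h chemical treatment, transiently transfected HepG2 cells were lysed for RNA; reporter transcripts were quantified by fluorescent RT-PCR and capillary electrophoresis, normalised to DMSO.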
# [8] = molecular target: Transcription factor E2F1 (Homo sapiens) (UniProt Q01094); assay: ATG_E2F_CIS: Attagene CIS-FACTORIAL HepG2 Assay for human E2F Transcription Factor 1 (AID 2282935); conditions: HepG2 Attagene cis-reporter, E2F reporter RNA transcripts; actives raise or lower the signal
# Procedure, shortened: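 Measures reporter transcript levels via RT-PCR with capillary electrophoresis detection in HepG2 cells harboring cis-regulated reporter units; 24 h post-dose; bidirectional curve fitting with DMSO as baseline.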
# [9] = ATG_E_Box_CIS: Attagene CIS-FACTORIAL HepG2 Assay for human Enhancer Box (E-box) (AID 2282936); conditions: HepG2 E-box cis-reporter transcription, actives raise or lower the signal
# Procedure, shortened: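 First, HepG2 cells receive multiple cis-regulated reporter constructs by transient transfection. Next, chemicals are applied for 24 h. Finally, reporter mRNA is quantified via RT-PCR and capillary electrophoresis, with DMSO as baseline.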
# [10] = ATG_M_61_CIS: Attagene CIS-FACTORIAL HepG2 Assay for M61 Transcription Factor (Internal Marker) (AID 2282937); conditions: HepG2 Attagene CIS-FACTORIAL M61 internal marker reporter; actives raise or lower the signal
# Procedure, shortened: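 This endpoint serves as an internal background control within a multiplexed HepG2 cis-reporter panel. Cells are exposed for 24 h; reporter mRNA is amplified, fluorescently labelled and sized by capillary electrophoresis, with DMSO as negative control.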
# [11] = ATG_EGR_CIS: Attagene CIS-FACTORIAL HepG2 Assay for human Early Growth Response 1 (EGR1) (AID 2282938); conditions: HepG2 Attagene CIS-FACTORIAL EGR reporter mRNA; actives raise or lower the signal
# Procedure, shortened: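 HepG2, transient MRTU transfection (cis promoters), 24 h compound. RNA → RT (oligo-dT) → PCR → 6-FAM labelling → HpaI cut → CE fluorescence. Bidirectional fit, DMSO baseline.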
# [12] = ATG_M_19_CIS: Attagene CIS-FACTORIAL HepG2 Assay for M19 Transcription Factor (Internal Marker) (AID 2282939); conditions: HepG2 Attagene CIS-FACTORIAL M19 internal marker reporter; actives raise or lower the signal
# Procedure, shortened: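 In this multiplexed cell assay, transiently transfected HepG2 reporter units report endogenous transcription-factor activity; after 24 hours of treatment, labelled reporter cDNA fragments are quantified by capillary electrophoresis and fitted bidirectionally against DMSO.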
# [13] = ATG_Ets_CIS: Attagene CIS-FACTORIAL HepG2 Assay for human Erythroblast Transformation Specific (ETS) (AID 2282941); conditions: HepG2 ETS cis-reporter transcription; AC50: actives raise or lower the signal unless noted; outcome: actives raise or lower the signal unless noted
# Procedure, shortened: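 HepG2 cells transiently transfected with cis-promoter reporter transcription units were dosed for 24 h; reporter mRNA was measured by RT-PCR, 6-FAM primer extension, HpaI digestion and capillary electrophoresis, with bidirectional fitting against DMSO baseline.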
# [14] = molecular target: Hepatocyte nuclear factor 3-beta (Homo sapiens) (UniProt Q9Y261); assay: ATG_FoxA2_CIS: Attagene CIS-FACTORIAL HepG2 Assay for human Forkhead box A2 (FOXA2) (AID 2282942); conditions: HepG2 cis-reporter transcription factor activity, 24 h; actives raise or lower the signal
# Procedure, shortened: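 Cells: HepG2, transient multiplex reporter transfection. Exposure 24 h. Detection: reporter-specific RT-PCR, fluorescent labelling, restriction digest, capillary electrophoresis. Analysis: bidirectional curve fit, DMSO as negative control.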
# [15] = ATG_FoxO_CIS: Attagene CIS-FACTORIAL HepG2 Assay for human Forkhead box O (FoxO) (AID 2282943); conditions: HepG2 Attagene cis-reporter, FoxO element, mRNA; actives raise or lower the signal
# Procedure, shortened: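 Transfected HepG2 reporter cells exposed to test chemical for 24 h; reporter RNA measured by reverse transcription, PCR and fluorescent capillary electrophoresis; curves fitted for increases and decreases against DMSO.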
# [16] = ATG_GATA_CIS: Attagene CIS-FACTORIAL HepG2 Assay for human GATA Binding Protein (AID 2282944); conditions: HepG2 GATA cis-element reporter, Attagene multiplex mRNA; actives raise or lower the signal
# Procedure, shortened: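 Measures endogenous transcription factor-driven reporter mRNA in HepG2 cells transiently carrying cis-regulated constructs. 24 h dosing; RNA via oligo(dT) reverse transcription, PCR, HpaI digestion, capillary electrophoresis; fitted relative to DMSO.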
# [17] = ATG_GLI_CIS: Attagene CIS-FACTORIAL HepG2 Assay for human Zinc Finger Protein GLI1 (AID 2282945); conditions: HepG2, Attagene cis-factorial reporter mRNA, GLI element; actives raise or lower the signal
# Procedure, shortened: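 Transiently transfected HepG2 cells report endogenous transcription factor activity via cis-element-driven reporter units. After 24 h compound exposure, reporter mRNA was measured by RT-PCR with capillary electrophoresis; bidirectional fitting against DMSO baseline.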
# [18] = molecular target: Bile acid receptor (Homo sapiens) (UniProt Q96RI1); assay: ATG_IR1_CIS: Attagene CIS-FACTORIAL HepG2 Assay for human Nuclear Receptor Subfamily 1 Group H Member 4 (NR1H4), IR1 submotif (AID 2282946); conditions: IR1 reporter transcription, actives raise or lower the signal
# Procedure, shortened: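 HepG2 cells transiently transfected with multiple cis-promoter-driven reporter units to measure endogenous transcription factor activity; 24 h exposure. Reporter mRNA read by RT-PCR, FAM labelling, HpaI digestion and capillary electrophoresis. Bidirectional fit versus DMSO.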
# [19] = molecular target: Retinoic acid receptor alpha (Homo sapiens) (UniProt P10276); assay: ATG_DR5_RAR_CIS: Attagene CIS-FACTORIAL HepG2 Assay for human Retinoic Acid Receptor Alpha (RARE), DR5 submotif (AID 2282934); conditions: HepG2 Attagene cis-factorial RARE DR5 reporter, mRNA; actives raise or lower the signal
# Procedure, shortened: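 After 24 h of chemical exposure, transiently transfected HepG2 cells were lysed for total RNA; the DR5-regulated reporter transcript was quantified via RT-PCR and capillary electrophoresis, with activity fitted bidirectionally against DMSO.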
# [20] = ATG_ERE_CIS: Attagene CIS-FACTORIAL HepG2 Assay for Estrogen Response Element (ERE) (AID 2282940); conditions: HepG2 ERE cis-reporter, Attagene RNA transcript; actives raise or lower the signal
# Procedure, shortened: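 Measuring endogenous transcription factor output, the assay doses transfected HepG2 cells for 24 hours and quantifies reporter transcripts by fluorescent RT-PCR and capillary electrophoresis, with DMSO as baseline.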
# Sequence of Aryl hydrocarbon receptor (Homo sapiens) (P35869 whole entry, looked up): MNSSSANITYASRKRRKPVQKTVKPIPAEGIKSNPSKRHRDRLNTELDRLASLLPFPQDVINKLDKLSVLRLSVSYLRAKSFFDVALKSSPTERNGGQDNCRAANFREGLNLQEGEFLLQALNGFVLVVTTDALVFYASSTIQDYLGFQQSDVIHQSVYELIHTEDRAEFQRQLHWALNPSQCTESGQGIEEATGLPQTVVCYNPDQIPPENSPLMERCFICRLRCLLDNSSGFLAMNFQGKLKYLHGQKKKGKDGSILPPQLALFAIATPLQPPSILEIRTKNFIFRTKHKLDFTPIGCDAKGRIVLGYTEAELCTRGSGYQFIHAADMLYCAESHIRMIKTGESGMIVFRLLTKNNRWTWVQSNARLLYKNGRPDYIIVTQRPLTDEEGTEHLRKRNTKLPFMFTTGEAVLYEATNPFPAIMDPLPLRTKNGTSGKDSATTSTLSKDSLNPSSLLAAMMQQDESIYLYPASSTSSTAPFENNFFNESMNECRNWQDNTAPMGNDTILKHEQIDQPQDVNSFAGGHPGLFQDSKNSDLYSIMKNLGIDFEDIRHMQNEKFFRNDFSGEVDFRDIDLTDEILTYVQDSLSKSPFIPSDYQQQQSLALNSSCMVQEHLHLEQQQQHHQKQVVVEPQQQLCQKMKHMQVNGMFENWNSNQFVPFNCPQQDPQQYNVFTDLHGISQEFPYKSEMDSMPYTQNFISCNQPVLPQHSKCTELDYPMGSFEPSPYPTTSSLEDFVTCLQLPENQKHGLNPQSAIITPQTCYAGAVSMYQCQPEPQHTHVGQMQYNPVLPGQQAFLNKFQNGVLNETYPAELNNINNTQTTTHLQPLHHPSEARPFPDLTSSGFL
# Sequence of Hepatocyte nuclear factor 3-beta (Homo sapiens) (Q9Y261 whole entry, looked up): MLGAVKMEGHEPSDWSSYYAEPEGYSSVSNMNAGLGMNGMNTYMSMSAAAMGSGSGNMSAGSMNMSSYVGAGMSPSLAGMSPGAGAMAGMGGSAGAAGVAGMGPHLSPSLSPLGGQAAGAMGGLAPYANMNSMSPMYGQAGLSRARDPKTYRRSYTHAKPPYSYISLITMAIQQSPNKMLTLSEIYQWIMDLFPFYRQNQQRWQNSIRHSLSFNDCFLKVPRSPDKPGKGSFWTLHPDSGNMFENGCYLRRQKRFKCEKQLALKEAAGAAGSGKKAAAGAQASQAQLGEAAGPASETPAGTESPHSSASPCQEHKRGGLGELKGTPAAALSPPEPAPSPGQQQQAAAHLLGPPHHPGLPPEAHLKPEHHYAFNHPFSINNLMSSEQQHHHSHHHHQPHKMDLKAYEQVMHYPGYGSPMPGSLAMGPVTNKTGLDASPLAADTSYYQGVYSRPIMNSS
# Sequence of CCAAT/enhancer-binding protein beta (Homo sapiens) (P17676 whole entry, looked up): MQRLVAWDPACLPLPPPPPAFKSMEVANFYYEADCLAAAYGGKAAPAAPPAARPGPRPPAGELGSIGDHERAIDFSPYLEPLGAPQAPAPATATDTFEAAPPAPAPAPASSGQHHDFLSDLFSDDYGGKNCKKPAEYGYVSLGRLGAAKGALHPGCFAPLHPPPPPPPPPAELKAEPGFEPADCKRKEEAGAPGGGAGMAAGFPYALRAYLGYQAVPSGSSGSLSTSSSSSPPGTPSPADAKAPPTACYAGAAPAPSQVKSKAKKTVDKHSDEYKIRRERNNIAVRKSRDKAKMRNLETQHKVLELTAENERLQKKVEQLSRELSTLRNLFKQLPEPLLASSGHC
# Sequence of Retinoic acid receptor alpha (Homo sapiens) (P10276 whole entry, looked up): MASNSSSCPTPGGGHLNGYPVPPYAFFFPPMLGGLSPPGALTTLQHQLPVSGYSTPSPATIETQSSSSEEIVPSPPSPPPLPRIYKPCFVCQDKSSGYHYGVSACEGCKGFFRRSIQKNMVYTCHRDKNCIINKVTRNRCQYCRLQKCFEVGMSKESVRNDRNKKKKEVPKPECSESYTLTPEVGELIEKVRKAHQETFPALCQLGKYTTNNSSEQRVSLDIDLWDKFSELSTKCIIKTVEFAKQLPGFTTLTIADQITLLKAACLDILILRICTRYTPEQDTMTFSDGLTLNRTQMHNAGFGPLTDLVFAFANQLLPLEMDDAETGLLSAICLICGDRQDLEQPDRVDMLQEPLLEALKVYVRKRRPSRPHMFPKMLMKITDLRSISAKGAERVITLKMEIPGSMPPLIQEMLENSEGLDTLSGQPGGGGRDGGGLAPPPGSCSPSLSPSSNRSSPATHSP
# Sequence of Bile acid receptor (Homo sapiens) (Q96RI1 whole entry, looked up): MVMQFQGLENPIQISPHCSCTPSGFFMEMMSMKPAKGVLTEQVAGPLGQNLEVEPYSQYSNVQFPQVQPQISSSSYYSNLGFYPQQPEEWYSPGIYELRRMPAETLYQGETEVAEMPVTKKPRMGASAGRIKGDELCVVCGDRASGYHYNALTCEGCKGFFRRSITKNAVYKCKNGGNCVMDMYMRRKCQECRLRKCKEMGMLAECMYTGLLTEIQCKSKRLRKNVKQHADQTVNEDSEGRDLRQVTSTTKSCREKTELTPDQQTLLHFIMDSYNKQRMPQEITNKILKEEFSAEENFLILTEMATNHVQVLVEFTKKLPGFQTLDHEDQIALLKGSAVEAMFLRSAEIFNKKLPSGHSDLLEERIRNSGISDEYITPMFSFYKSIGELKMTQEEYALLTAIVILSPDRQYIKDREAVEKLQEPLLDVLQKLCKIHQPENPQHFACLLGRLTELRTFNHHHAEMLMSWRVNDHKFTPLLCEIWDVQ
# Sequence of Transcription factor E2F1 (Homo sapiens) (Q01094 whole entry, looked up): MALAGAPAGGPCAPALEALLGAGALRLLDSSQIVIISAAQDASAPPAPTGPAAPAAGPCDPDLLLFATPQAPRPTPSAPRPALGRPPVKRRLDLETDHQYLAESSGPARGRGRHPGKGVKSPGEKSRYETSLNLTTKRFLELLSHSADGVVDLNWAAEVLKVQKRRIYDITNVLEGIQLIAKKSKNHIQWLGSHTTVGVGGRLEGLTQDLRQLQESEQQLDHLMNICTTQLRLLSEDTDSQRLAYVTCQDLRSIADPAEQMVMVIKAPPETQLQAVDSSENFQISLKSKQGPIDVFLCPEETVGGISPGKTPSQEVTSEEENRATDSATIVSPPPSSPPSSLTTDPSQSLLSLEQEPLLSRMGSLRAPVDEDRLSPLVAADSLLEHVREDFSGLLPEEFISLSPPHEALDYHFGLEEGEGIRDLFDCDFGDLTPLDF
structure (smiles),measurement,setting,value
CC(O)COc1ccccc1 (configuration not stated),outcome,[1],inactive
same,outcome,[2],inactive
same,outcome,[3],inactive
same,AC50,[4],6.06 µM (active)
same,outcome,[4],inactive
same,outcome,[5],inactive
same,outcome,[6],inactive
same,outcome,[7],inactive
same,outcome,[8],inactive
same,outcome,[9],inactive
same,outcome,[10],inactive
same,outcome,[11],inactive
same,outcome,[12],inactive
same,outcome,[13],inactive
same,outcome,[14],inactive
same,outcome,[15],inactive
same,outcome,[16],inactive
same,outcome,[17],inactive
same,outcome,[18],inactive
CN(C)c1ccc(C(=C2C=CC(=[N+](C)C)C=C2)c2ccccc2)cc1,outcome,[1],inactive
same,outcome,[2],inactive
same,AC50,[3],2.07 µM (active) and 1.26 µM (active)
same,outcome,[4],inactive
same,AC50,[5],0.472 µM (active)
same,outcome,[5],inactive
same,AC50,[6],2.72 µM (active)
same,outcome,[6],inactive
same,outcome,[7],inactive
same,outcome,[8],inactive
same,AC50,[9],3.63 µM (active) and 1.85 µM (active)
same,outcome,[10],inactive
same,AC50,[11],1.46 µM (active) and 1.85 µM (active)
same,outcome,[12],inactive
same,AC50,[14],1.51 µM (active)
same,outcome,[14],inactive
same,outcome,[16],inactive
same,AC50,[17],1.42 µM (active) and 1.85 µM (active)
same,AC50,[18],1.28 µM (active)
same,outcome,[18],inactive
O=C(O)CN(CCCN(CC(=O)O)CC(=O)O)CC(=O)O,outcome,[1],inactive
same,outcome,[2],inactive
same,AC50,[3],6.63 µM (active)
same,outcome,[4],inactive
same,outcome,[5],inactive
same,outcome,[6],inactive
same,outcome,[7],inactive
same,outcome,[19],inactive
same,outcome,[8],inactive
same,outcome,[9],inactive
same,outcome,[10],inactive
same,AC50,[11],6.32 µM (active)
same,outcome,[12],inactive
same,outcome,[20],inactive
same,outcome,[13],inactive
same,outcome,[14],inactive
same,outcome,[15],inactive
same,outcome,[18],inactive
O=C1C=CC(=O)N1c1cccc(N2C(=O)C=CC2=O)c1,outcome,[1],inactive
same,outcome,[2],inactive
same,outcome,[3],inactive
same,outcome,[4],inactive
same,outcome,[5],inactive
same,outcome,[6],inactive
same,outcome,[7],inactive
same,outcome,[19],inactive
same,outcome,[8],inactive
same,outcome,[9],inactive
same,outcome,[11],inactive
same,outcome,[12],inactive
same,outcome,[20],inactive
same,outcome,[13],inactive
same,outcome,[14],inactive
same,outcome,[15],inactive
same,outcome,[16],inactive
same,outcome,[17],inactive
same,outcome,[18],inactive
OCC1CCC(CO)CC1 (configuration not stated),outcome,[1],inactive
same,outcome,[2],inactive
same,outcome,[3],inactive
same,outcome,[4],inactive
same,outcome,[5],inactive
same,outcome,[6],inactive
same,outcome,[7],inactive
same,outcome,[19],inactive
same,outcome,[8],inactive
same,outcome,[9],inactive
same,outcome,[10],inactive
same,outcome,[11],inactive
same,AC50,[20],23.2 µM (active)
same,outcome,[14],inactive
same,outcome,[15],inactive
same,outcome,[16],inactive
same,outcome,[17],inactive
same,outcome,[18],inactive
CN(C)CCOC(c1ccccc1)c1ccccc1,outcome,[1],inactive
same,outcome,[2],inactive
same,AC50,[3],150 µM (active)
same,AC50,[4],64 µM (active)
same,outcome,[5],inactive
same,outcome,[6],inactive
same,outcome,[7],inactive
same,outcome,[8],inactive
same,AC50,[9],60.6 µM (active)
same,outcome,[10],inactive
same,outcome,[11],inactive
same,outcome,[12],inactive
same,outcome,[20],inactive
same,outcome,[13],inactive
same,outcome,[14],inactive
same,outcome,[15],inactive
same,outcome,[16],inactive
same,outcome,[17],inactive
CNNCc1ccc(C(=O)NC(C)C)cc1,outcome,[1],inactive
same,outcome,[2],inactive
same,outcome,[3],inactive
same,outcome,[4],inactive
same,outcome,[5],inactive
same,outcome,[6],inactive
same,outcome,[7],inactive
same,outcome,[8],inactive
same,outcome,[9],inactive
same,outcome,[10],inactive
same,outcome,[11],inactive
same,outcome,[12],inactive
same,outcome,[14],inactive
same,outcome,[15],inactive
same,outcome,[17],inactive
